# GLP1R ag: activates the human GLP-1 receptor; HEK293 GLP-1R CRE-luciferase, luminescence, 4-6 h; cells express a hypersensitive GLP-1R form; Potency, µM (titrated, usually from 45.6 µM), inactives show top-dose activation, most hits filed as activators; 0.007% of 380,000 active; also: potency is read from the fitted curve at half-maximal effect; % of control where 0% means no effect
# GLP1R inv ag: inverse agonists of human GLP-1 receptor; P43220; HEK293 GLP-1R CRE-luciferase, luminescence, 24 h; GLP-1R form is constitutively active; Potency, µM (doses to about 38.3 µM), inactives show top-dose activity change, negative = inhibition, hits mostly inhibitors; 1.6% of 410,000 active; AID 624417; also: potency is read from the fitted curve at half-maximal effect; % is scaled to controls: 0 for no effect and ±100 for the full control effect; nearly all actives have a fitted effect of over 55% in size
#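 Assay principle: reduced luminescence from a cAMP-responsive reporter in HEK293 cells co-expressing a constitutively active GLP-1R. Conditions: 24 hr compound incubation, 37 deg C, 5% CO2.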
# HEK293 tox: cytotoxicity counter-screen for GLP-1 receptor inverse agonists. Potency, µM (highest dose often 38.3 µM), for the others: at the top dose activity change, negative = inhibition, most hits filed as inhibitors. HEK293 cAMP-luciferase reporter cells, luminescence, 24 h. 0.13% of 410,000 active;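 also: loss of luciferase light is scored as toxicity; potency is read from the fitted curve at half-maximal effect; % is scaled to controls: 0 for no effect and ±100 for the full control effect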
#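 MLSMR compounds, 24 hr on cells at 37 deg C/5% CO2; luminescence after luciferase reagent (12 min RT). Inhibition counted as the undesired cytotoxic outcome.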
# TRPML1 blocker: blocks the human TRPML1 channel; AID 624415; activity change, negative = inhibition, % (no concentration beside the values); TRPML1-inducible cells, Ca2+ dye fluorescence, FDSS; stronger effect = lower value; inhibition of EC80 agonist-evoked calcium signal; Q9GZU1; 0.02% of 390,000 active; in the data active = activity change below about -50%; inconclusive = between about -30% and that limit;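 also: stimulus is agonist 54-4 at its EC80 concentration; % is scaled to controls: 0 for no effect and ±100 for the full control effect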
# Target sequence (Q9GZU1 whole entry, looked up): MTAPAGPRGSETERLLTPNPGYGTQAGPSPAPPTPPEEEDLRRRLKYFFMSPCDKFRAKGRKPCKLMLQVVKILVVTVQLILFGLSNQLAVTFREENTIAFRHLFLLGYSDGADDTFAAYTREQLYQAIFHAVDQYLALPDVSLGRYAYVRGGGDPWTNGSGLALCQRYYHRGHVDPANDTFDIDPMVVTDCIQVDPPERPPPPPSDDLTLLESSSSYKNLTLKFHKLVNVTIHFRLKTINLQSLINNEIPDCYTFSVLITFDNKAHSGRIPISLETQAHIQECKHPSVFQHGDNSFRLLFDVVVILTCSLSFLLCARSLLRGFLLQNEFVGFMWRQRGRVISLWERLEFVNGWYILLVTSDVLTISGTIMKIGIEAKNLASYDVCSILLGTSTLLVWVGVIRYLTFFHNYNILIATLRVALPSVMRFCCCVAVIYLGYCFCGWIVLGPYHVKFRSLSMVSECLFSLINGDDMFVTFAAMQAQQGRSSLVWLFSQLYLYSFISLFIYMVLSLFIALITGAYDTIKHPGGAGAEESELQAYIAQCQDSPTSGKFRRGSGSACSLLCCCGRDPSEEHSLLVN
#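 Tet-induced TRPML1-DL cells loaded with Ca8 no-wash calcium dye were read kinetically on FDSS. Compound addition was followed by EC80 agonist 54-4 (4 uM final); inhibition was read over 110 s.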
# TRPML1 agonist: activates the human TRPML1 channel; activation, % (no concentration beside the values); TRPML1-expressing cells, Ca2+ dye fluorescence, FDSS; AID 624414; 0.12% of 410,000 active; in the data active = activation above about 50%; inconclusive = mostly about 30% to 49%; also: 0% is about no effect
#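 Tetracycline-induced TRPML1-DL cells are seeded and incubated overnight before loading with a no-wash Ca2+ dye and quencher. Agonist activity is taken from the 110 s fluorescence read following compound pin-transfer on an FDSS, before EC80 54-4 challenge.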
# Numbers without * were called inactive; ? = inconclusive; nt = no result given; [ ] = remark or other dose. An excerpt weighted towards active compounds, which were near 1.8% of everything screened. Unless noted, calls follow the shape of the dose curve; as a rule, active = well fitted curve in the direction sought with a large enough effect; inconclusive = small, poorly fitted or top-dose-only effect, or another doubt; inactive = no such curve, though single readings can be large; an effect the other way counts as inactive or inconclusive.
SMILES,GLP1R ag,GLP1R inv ag,HEK293 tox,TRPML1 blocker,TRPML1 agonist
CN(c1ccccc1)S(=O)(=O)c1cccc(C(=O)NCCc2c[nH]c3ccccc23)c1,-1%,8.9µM*,-14%,19,3
C=C(c1ccc2ccccc2n1)c1cccs1,nt,nt,nt,nt,0
COc1c(C(CC(C)C)OC(C)=O)ccc2c1C(=O)OCc1cc(C)cc(O)c1O2 (configuration not stated),4%,10µM*,-3%,nt,nt
COCCNC(=O)CCCn1c(SCc2ccccc2C)nc2c(sc3ccccc32)c1=O,nt,-6%,2%,1,0
COCCN1C(=O)/C(=C/c2ccc(N3CCCC3)cc2)SC1=S,8%,-4%,4%,-11,60*
COc1ccc(-c2nc(-c3ccccc3)c(-c3ccccc3)[nH]2)cc1Br,nt,?,20%,15,3
COc1cccc2cc(C(=O)NC3CC4CCC3C4)oc12 (configuration not stated),3%,10µM*,-8%,15,0
O=S1(=O)C2CC3C=CC2(O3)C(O)C(Cc2ccccc2)N1Cc1cccc(C(F)(F)F)c1 (configuration not stated),nt,nt,nt,0,1
O=S(=O)(c1ccccc1)N(Cc1nc(-c2ccccc2)no1)C1CCCCC1,7%,6.3µM*,5%,87,5
Cc1ccc(NC(=O)C2CCCN2S(=O)(=O)c2cccc3cccnc23)cc1 (configuration not stated),nt,1%,1%,-8,-1
c1ccc(OCCCCN2CCCCC2)cc1,-2%,33%,13%,-2,1
CN1c2ccccc2C(O)=C(C(=S)Nc2ccc(F)c(Cl)c2)S1(=O)=O,-26%,10µM*,11%,1,0
COc1ccccc1C(=O)Nc1nnc(-c2ccc3c(c2)CCCC3)o1,-3%,?,11µM*,9,-1
Cc1cc(C(=O)NNc2ccc(F)cc2)no1,1%,5µM*,?,60,0
CCCOc1ccc(CNC(=O)C(CC)n2nc(C)c3sc4ccccc4c3c2=O)cc1 (configuration not stated),nt,7%,4%,-7,0
COc1ccc2ccccc2c1CNCc1ccc(C)cc1,21%,10µM*,-25%,3,0
COc1ccc(/C(C)=N/NC(=S)NCCc2ccccc2)c(O)c1,8%,2µM*,?,25,1
CC1(C(=O)Nc2ccccc2Cc2ccccc2)CCN1CCc1ccccc1 (configuration not stated),-3%,13µM*,6%,nt,1
COC(=O)c1ccc(NC(=O)CN(Cc2ccccc2)S(=O)(=O)c2ccc(C)cc2)cc1,nt,10µM*,2%,12,2
CCOC(=O)c1c(Nc2cc(C)cc(C)c2)nnc(-c2ccccc2)c1-c1ccccc1,12%,7.9µM*,-5%,13,2
COc1ccc(OC)c(S(=O)(=O)N2Cc3ccccc3CC2C(=O)Nc2ccc(C(C)=O)cc2)c1 (configuration not stated),nt,-22%,-1%,-1,1
O=C(NCc1ccccn1)c1cc(-c2ccccc2)nc2ccccc12,0%,12%,-5%,-10,0
N#CC1=C(N)Oc2cc(N)ccc2C1c1cccnc1 (configuration not stated),2%,5%,-8%,26,1
COc1ccc(CCNC(=O)CCc2cn(Cc3ccc(F)cc3)c3ccccc23)cc1OC,nt,?,2%,26,3
CC(C)(C)c1ccc(S(=O)(=O)N2CCC(O)(c3ccc(Cl)cc3)CC2)cc1,2%,7.1µM*,-13%,1,1
SMILES,GLP1R ag,GLP1R inv ag,HEK293 tox,TRPML1 blocker,TRPML1 agonist
CCc1nn(CCCC(=O)N2CCN(c3cccc(C)c3C)CC2)c(=O)c2cc3occc3n12,24%,11µM*,-5%,0,1
CC1(C)CC(NS(=O)(=O)c2ccc(C(C)(C)C)cc2)CC(C)(C)N1,3%,3.5µM*,-14%,5,0
COCCCn1c(SCC(=O)Nc2ccccc2OC)nc2c(sc3ccccc32)c1=O,nt,6%,-9%,2,1
O/N=C(/c1ccc(Cl)cc1)C1CC1c1ccccc1 (configuration not stated),?,?,2%,27,0
CCOC(=O)C(=NC1CCS(=O)(=O)C1)NNc1cc(Cl)ccc1Cl (configuration not stated),1%,?,?,-13,0
COc1cc(CN2CCC(CO)(Cc3cccc(C(F)(F)F)c3)CC2)ccc1F,-1%,3.2µM*,?,-3,0
CCCCN(C)CCNC(=O)c1ccc(Cn2c(=O)[nH]c3cc(OC)c(OC)cc3c2=O)cc1,0%,7%,5%,-7,-1
CCN(C(=O)C1CCCN(S(=O)(=O)c2c(C)noc2/C=C/N(C)C)C1)c1cccc(C)c1 (configuration not stated),nt,?,-16%,-16,0
O=C(Nc1ccc(Cl)c(Cl)c1)Nc1nccs1,-5%,3.2µM*,4%,-3,1
CCN1/C(=C/C=C/c2oc3ccc(-c4ccccc4)cc3[n+]2CC)Oc2ccc(-c3ccccc3)cc21,-7%,?,?,-16,80*
Cc1cccc(N(C)S(=O)(=O)c2nnc(NC(=O)C(C)Oc3ccccc3)s2)c1 (configuration not stated),nt,?,-3%,1,1
CSc1ccc(NC(=O)Nc2cccn(Cc3ccccc3F)c2=O)cc1,-13%,?,6%,-12,6
Cc1ccccc1/C=C/C12NC(=O)CN1c1ccccc1C2(C)C (configuration not stated),1%,?,-4%,13,1
CC(C)COCc1ccc(O)c2ncccc12,-1%,4µM*,?,6,0
Clc1ccc2nc3c4ccccc4cnn3c2c1,15%,67%,22%,-5,0
c1ccc2oc(C3=NNC(=NC4CC4)SC3)cc2c1,11%,8.9µM*,?,5,4
CS(=O)(=O)N1CCN(/[N+]([O-])=N/Oc2ccc([N+](=O)[O-])cc2[N+](=O)[O-])CC1,nt,nt,nt,45,2
CCN(CC)c1ccc(/C=C(\C#N)C(N)=O)cc1,16%,61%,-1%,-9,7
CCOC(=O)c1ccc(OCCN2C[C@H](O)[C@@H](O)[C@H](O)[C@H]2CO)cc1,-4%,nt,nt,nt,nt

# From PubChem BioAssay
